SMILES strings stand for the structures. The panel holds about 79,000 compounds, 15% with a hit somewhere; the sample as a whole holds those more often. A number with no mark means an inactive call. Activity calls are given as the source filed them. No stated cut-off is given here; in the data, active means growth inhibition above about 70%; inactive means the rest.

Test [1] is described as follows: NCI Yeast Anticancer Drug Screen. Data for the rad50 strain (AID 155).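 Further: 0% = growth of vehicle-only cultures of the same strain.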 As to conditions: S. cerevisiae rad50 strain growth inhibition; at 50.0 µM; active compounds read high. In outline: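 Genetically altered yeast (DNA repair pathway); compound treatment; growth inhibition vs vehicle ctrl.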
Test [2] in a line: NCI Yeast Anticancer Drug Screen. Data for the mec2-1 strain (AID 157). As to conditions: S. cerevisiae mec2-1 strain, at 50.0 µM, active compounds read high. In outline: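 Cells of the genetically defined mec2-1 yeast strain are incubated with test compound. Inhibition of growth is calculated against vehicle-treated controls.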
Test [3] in a line: NCI Yeast Anticancer Drug Screen. Data for the sgs1 mgt1 strain (AID 161).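 Further: 0% = growth of cultures given vehicle only.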 The settings on record: S. cerevisiae sgs1 mgt1 strain, at 50.0 µM, active compounds read high. In outline: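 Read-out: growth inhibition vs vehicle controls. Cells: mutant yeast strain deficient in DNA damage repair.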
Test [4] in a line: NCI Yeast Anticancer Drug Screen. Data for the cln2 rad14 strain (AID 165).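 Further: 0% = growth equal to vehicle treated cultures.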 The settings on record: S. cerevisiae cln2 rad14 strain, at 50.0 µM, active compounds read high. In a few lines: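 The screen exposed genetically defined yeast (cln2 rad14) to test compounds and scored growth inhibition relative to vehicle-treated controls.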
A short description of test [5]: NCI Yeast Anticancer Drug Screen. Data for the bub3 strain (AID 167). As to conditions: S. cerevisiae bub3 mutant strain, at 50.0 µM, active compounds read high. In a few lines: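 Yeast carrying a defined mutation is treated with each compound, and growth is compared with that of vehicle-exposed cells to give inhibition.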
The nature of test [6]: NCI Yeast Anticancer Drug Screen. Data for the mlh1 rad18 strain (AID 175). As to conditions: S. cerevisiae mlh1 rad18 strain growth inhibition; at 50.0 µM; active compounds read high. In a few lines:
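Compound-treated yeast growth, normalised to vehicle controls. Strain bears defined DNA repair mutations.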

`CC(=O)Nc1ccc(/C=C/C(=O)c2sc(-c3cccnc3)nc2C)cc1`: the growth inhibition is 33.2% in test [1]; 11.8% in test [2]; 3.25% in test [3]; 17.9% in test [4]; 17.5% in test [5]; 29.3% in test [6].

In the case of `COCC(OC)C(Cl)C(=O)Nc1ccc(Br)cc1` (stereo unspecified), the growth inhibition is 14.6% in test [1]; 31.1% in test [2]; 15.2% in test [3]; -14.4% in test [4]; 28.9% in test [5]; 10.8% in test [6].

For `Cc1cc(Cl)ccc1N1C(=O)C(=O)C(c2nc3ccccc3s2)C(=O)C1=O`, the growth inhibition was -4.1% in test [1]; 13.7% in test [2]; 17.9% in test [3]; -6.1% in test [4]; 2.2% in test [5]; 12.5% in test [6].

On to `O=C(Cl)c1cc(I)c(I)c(I)c1`, for which the growth inhibition in test [1] was 41%; in test [2], 47.3%; in test [3], 54.3%; in test [4] it was 37.2%; in test [5] it was 53.2%; in test [6] it was 40%.

Take `O=CN(CCO)CCO`: the growth inhibition in test [1] is -1.6%; in test [2] it was 1.25%; in test [3], -3.5%; in test [4], 11.1%; in test [5], 7.35%; in test [6], -4.2%.

Regarding `O=C1C2(CCCC13N=NCC3c1ccccc1)N=NCC2c1ccccc1` (stereo unspecified), the growth inhibition in test [1] was 28.9%; in test [2], -19.1%; in test [3], -0.95%; in test [4], -4.9%; in test [5], 0.85%; in test [6], 38.5%.

As for `NC1=Nc2cc(C(F)(F)F)ccc2Sc2nc3ccccc3n21`, the growth inhibition in test [1] is 4%; in test [2] it was -15.8%; in test [3], 20.1%; in test [4], 13.2%; in test [5], 22.4%; in test [6], 5.65%.

Regarding `Nc1nc(CCC(=O)O)cs1`, the growth inhibition is -6.85% in test [1]; -14.4% in test [2]; 4.9% in test [3]; -24.1% in test [4]; -1.45% in test [5]; -18.7% in test [6].

For `C1COC2OCCOC2O1` (stereo unspecified), the growth inhibition in test [1] is 5.2%; in test [2], -2.05%; in test [3], 4.6%; in test [4], -2.55%; in test [5], 1.4%; in test [6], 0.7%.

With `CC(C)(C)CC(C)(C)c1ccc(OCCOc2ccc([N+](=O)[O-])cc2N)cc1`, the growth inhibition is 56.5% in test [1]; 11.1% in test [2]; 41.6% in test [3]; 4% in test [4]; 4.9% in test [5]; 26.1% in test [6].

Regarding `CCCCC(CCc1ccccc1)C(=O)NCC` (stereo unspecified), the growth inhibition is -5.1% in test [1]; -11.6% in test [2]; -18.4% in test [3]; -11% in test [4]; -12.3% in test [5]; 5.1% in test [6].

Regarding `COc1cc(/C=C2/C(=O)N(C(=O)c3ccccc3O)N=C2C)ccc1O`, the growth inhibition in test [1] is -6.55%; in test [2], -10.3%; in test [3], -9.4%; in test [4] it was 9.75%; in test [5] it was 1.65%; in test [6], -13.9%.

`CCN(CC)CCN(C(=S)Nc1ccccc1)c1ccccc1`: the growth inhibition was 5% in test [1]; 28.1% in test [2]; 17.6% in test [3]; -10.1% in test [4]; 9.5% in test [5]; 27.4% in test [6].

`CC(C)(C)C(=O)O[C@H]1C=C[C@@H](O)[C@@H]2[C@H]1[C@@H]1C=C[C@H]2C1`: the growth inhibition in test [1] was 28.1%; in test [2] it was 41.6%; in test [3], 66.8%; in test [4] it was 11.6%; in test [5], 55.9%; in test [6], 53.5%.

`O=c1[nH]c(=O)n(C2CC(O)C(CO)O2)cc1Cl` (stereo unspecified): the growth inhibition was 0.75% in test [1]; -11.1% in test [2]; 2.9% in test [3]; 11.8% in test [4]; 1.45% in test [5]; 2.25% in test [6].

For `COC(=O)c1ccc(N(C)CCC(=O)COC(C)=O)cc1`, the growth inhibition is 17.9% in test [1]; 9.7% in test [2]; 12% in test [3]; -10.2% in test [4]; 7.6% in test [5]; 10.3% in test [6].

`CSC1(C(=O)O)C2CCC3C2CCC31` (stereo unspecified): the growth inhibition in test [1] was 12.7%; in test [2], 16.1%; in test [3], 9.95%; in test [4], 26.9%; in test [5] it was 51.2%; in test [6], 41.5%.

For the compound `CCOC(=O)NC(NC(=O)OCC)c1ccc(OC)cc1`, the growth inhibition in test [1] was -7.7%; in test [2], -1.95%; in test [3], 1.75%; in test [4], 42.7%; in test [5], -6.55%; in test [6] it was -10.1%.

Regarding `O=C(O)c1cc(Cl)ccc1-c1ccc(Cl)cc1C(=O)Nc1ccc2c(c1)Cc1cc(Cl)cc(Cl)c1-2`, the growth inhibition is 96.2% (active) in test [1]; 97.5% (active) in test [2]; 97.8% (active) in test [3]; 97.2% (active) in test [4]; 95.6% (active) in test [5]; 97.3% (active) in test [6].

`CCOC(=O)c1cc(-c2ccc(OC)c(OC)c2)c[nH]1`: the growth inhibition in test [1] is 14.6%; in test [2], -2.3%; in test [3], 40.2%; in test [4] it was 12.6%; in test [5] it was 23.1%; in test [6], 28%.

For the compound `CC(=O)N1CC(C)(C)c2c1cc(C)c(O)c2C`, the growth inhibition in test [1] was 1.85%; in test [2], -47.9%; in test [3] it was -8.4%; in test [4], -7.8%; in test [5], 5.15%; in test [6], -1.8%.

For the compound `Cc1cccc(C)c1NC(=O)CCC/C(CC(=O)c1ccc(F)cc1)=N\NC(=O)C(=O)NN`, the growth inhibition in test [1] was 20.2%; in test [2] it was 2.7%; in test [3] it was 2.4%; in test [4], -32.1%; in test [5] it was -4.9%; in test [6] it was 19.8%.

Turning to `CNCC(O)(C(=O)O)C(=O)O`, the growth inhibition in test [1] is -12.6%; in test [2], -45.9%; in test [3], -32.9%; in test [4], 6.05%; in test [5], -29.1%; in test [6], -7.95%.

As to `O=S(=O)(Oc1ccc(-c2ccccc2)cc1Br)c1ccccc1`, the growth inhibition was 13% in test [1]; -0.85% in test [2]; 5.55% in test [3]; 8.3% in test [4]; 1.8% in test [5]; -5.6% in test [6].

As to `CCCCCOc1ccc(C(=O)OC)cc1`, the growth inhibition is -25.9% in test [1]; -5.15% in test [2]; 6.2% in test [3]; -22.8% in test [4]; -0.1% in test [5]; -20% in test [6].

Take `COC(=O)CC1OCC=C2CN3CCC45C6=CC(=O)C(=O)C([N+](=O)[O-])=C6NC4C1C2CC35` (stereo unspecified): the growth inhibition in test [1] was 0.8%; in test [2] it was -22.4%; in test [3], -15.4%; in test [4] it was 8.3%; in test [5], -4.8%; in test [6] it was -17.8%.

In the case of `O=[N+]([O-])c1ccc(N/N=C2\C=CCCC2)c([N+](=O)[O-])c1`, the growth inhibition was -0.95% in test [1]; -11.9% in test [2]; -13% in test [3]; 15.3% in test [4]; -12.6% in test [5]; 17.1% in test [6].

`C=C(C)c1ccccc1S(=O)(=O)c1ccccc1C(C)(C)O`: the growth inhibition in test [1] was -23.4%; in test [2], 5.1%; in test [3] it was 6.25%; in test [4], 55.1%; in test [5], 36.5%; in test [6], 9.1%.

As for `CC(O)CN1CCCC1` (stereo unspecified), the growth inhibition is 5.75% in test [1]; -21.9% in test [2]; -4% in test [3]; 6.2% in test [4]; 0.6% in test [5]; 9.35% in test [6].

As to `CCC(C(=O)c1ccccc1)C1(C(=O)OC)NC(=S)NC(=O)C1C#N` (stereo unspecified), the growth inhibition in test [1] was 3.25%; in test [2] it was -2.85%; in test [3], -2.55%; in test [4], -17.9%; in test [5], -8.05%; in test [6], 4%.

On to `O=[N+]([O-])c1ccc2c(c1)Cc1cc(N(CBr)CBr)ccc1-2`, for which the growth inhibition in test [1] was 6.35%; in test [2], 5.8%; in test [3], -1.4%; in test [4], -21.7%; in test [5], -7.55%; in test [6], 18.9%.

Regarding `N#Cc1nc(/C=C/c2cccnc2)oc1N`, the growth inhibition was -1.9% in test [1]; 6.7% in test [2]; -8.1% in test [3]; -3.65% in test [4]; -6.55% in test [5]; -56.6% in test [6].

On to `CCCCCCCCCCCCCCOc1ccc(OCCCCCCCCC)cc1`, for which the growth inhibition was 38.4% in test [1]; -14.9% in test [2]; 24.1% in test [3]; -13.8% in test [4]; 3.4% in test [5]; -13.9% in test [6].

Take `O=C(c1cc(O)c(O)c(O)c1)c1ccc(O)c(O)c1O`: the growth inhibition in test [1] is 12.9%; in test [2], 5.95%; in test [3], 11.3%; in test [4] it was 5.2%; in test [5], 14.1%; in test [6], 32.8%.

Take `CC(=O)OC(C(=O)Nc1ccc(Br)cc1)c1ccccc1` (stereo unspecified): the growth inhibition in test [1] is 4.7%; in test [2], -3.95%; in test [3], -4.75%; in test [4], -35.5%; in test [5], 11.6%; in test [6] it was -6.65%.

In the case of `CCOC(=O)C(C)=P(c1ccccc1)(c1ccccc1)c1ccccc1`, the growth inhibition in test [1] is -1.6%; in test [2], -5.8%; in test [3], -1%; in test [4], -39.2%; in test [5], -0.7%; in test [6], -11.3%.

As for `Nc1ccc(S(=O)c2ccc(N)cc2)cc1`, the growth inhibition in test [1] is 27.9%; in test [2] it was -14.1%; in test [3], 8.25%; in test [4], 20.8%; in test [5], 18.6%; in test [6] it was 33.1%.

As to `CCc1cccc(CC)c1NC(=O)c1ccccc1Br`, the growth inhibition in test [1] was 2.5%; in test [2] it was 1.85%; in test [3], 15.7%; in test [4] it was 16.3%; in test [5], -0.05%; in test [6], 21.2%.

As for `O=C(O)c1cc(/C=C/c2ccccc2)ccc1[N+](=O)[O-]`, the growth inhibition in test [1] is -11.2%; in test [2] it was 25.5%; in test [3], 7.5%; in test [4] it was -33.6%; in test [5], -5.8%; in test [6] it was -3.1%.

Consider `Clc1ccccc1C(Cl)c1ccccc1` (stereo unspecified), for which the growth inhibition in test [1] was 3.3%; in test [2], -14.2%; in test [3] it was -5.95%; in test [4] it was -21.6%; in test [5], -10.7%; in test [6], -6.25%.

With `Clc1ccc2c(Cl)ncnc2c1I`, the growth inhibition in test [1] is -2.5%; in test [2], -13.8%; in test [3], 28.9%; in test [4], 3%; in test [5] it was 4.4%; in test [6] it was -4.2%.

For the origin of these results see PubChem BioAssay (NCI).
